Test results as given in PubChem BioAssay (NCI).
The panel holds about 83,000 compounds, 20% with a hit somewhere; the sample as a whole holds those more often.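 Note: values are percent growth. 100 is the growth of untreated cells, values between 100 and 0 indicate rising inhibition; between -100 and 0 indicates cell death.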 Unmarked numbers belong to inactive results. Active and inactive are the calls of the source. The calls were made as follows: active = growth percent below 10; inactive = the rest.

Legend:
Assay in all cases: NCI-60 one-dose screen, 48 h (100 = growth as untreated, 0 = no growth, -100 = all killed)
Conditions in all cases: 10 µM unless noted
[1] = system: NCI-H23 lung
[2] = system: NCI-H226 lung
[3] = system: NCI-H322M lung
[4] = system: HOP-62 NSCLC
[5] = system: NCI-H460 lung
[6] = system: HOP-92 NSCLC
[7] = system: NCI-H522 lung
[8] = system: A549/ATCC NSCLC
[9] = system: 786-0 renal
[10] = system: COLO 205 colon

Compound: COc1cccc(/C=C/C(=O)c2cc3c(N)c(C(=O)Nc4ccccc4)sc3nc2C)c1
- growth [1]: 49.6%
- growth [2]: 55.3%
- growth [3]: 67.9%
- growth [4]: 13.6%
- growth [5]: -22.5% (active)
- growth [6]: 64.4%
- growth [7]: 7.06% (active)
- growth [8]: 34.3%
- growth [9]: -38.2% (active)
- growth [10]: 67.6%

Compound: O=C1c2cc(Cl)ccc2S(=O)(=O)c2c(NCCCNCCO)nc3ccccc3c21
- growth [1]: 25.7%
- growth [2]: 27.4%
- growth [3]: 73.8%
- growth [4]: 42.3%
- growth [5]: 22.5%
- growth [6]: -66% (active)
- growth [7]: -77.1% (active)
- growth [8]: 43.3%
- growth [9]: 2.5% (active)
- growth [10]: -81.2% (active)

Compound: N#Cc1c(-c2cccs2)cc(-c2cccnc2)[nH]c1=O
- growth [1]: 102%
- growth [2]: 98.5%
- growth [3]: 96.8%
- growth [4]: 90.3%
- growth [5]: 110%
- growth [6]: 104%
- growth [7]: 98.7%
- growth [8]: 97.8%
- growth [9]: 103%
- growth [10]: 97.2%

Compound: CC1=C(CCC(C)N(C)Cc2ccc(OCCCN3CCCC3)cc2)C(C)(C)CCC1 (stereo not given)
- growth [1]: 64%
- growth [2]: 85.5%
- growth [3]: 55.5%
- growth [4]: 36.6%
- growth [5]: 5.81% (active)
- growth [6]: 27.3%
- growth [7]: -52.2% (active)
- growth [8]: 37.8%
- growth [9]: 17.3%
- growth [10]: -78.8% (active)

Compound: N=C(N)c1ccc(-c2ccc(-c3cc(Cl)cc(Cl)c3)o2)o1
- growth [1]: -75.4% (active)
- growth [2]: 43.9%
- growth [3]: -77.4% (active)
- growth [4]: -72.2% (active)
- growth [5]: -78.3% (active)
- growth [6]: 50.5%
- growth [7]: -70.4% (active)
- growth [8]: -71% (active)
- growth [9]: -61.9% (active)
- growth [10]: -81.7% (active)

Compound: CCN1C(=O)N(CC)C2C1NN=c1s/c(=C\c3ccc(Cl)cc3Cl)c(=O)n12 (stereo not given)
- growth [1]: 28.4%
- growth [2]: 48.8%
- growth [3]: 42.4%
- growth [4]: 33.5%
- growth [5]: 5.72% (active)
- growth [6]: 50.8%
- growth [7]: -8.78% (active)
- growth [8]: 14.6%
- growth [9]: 20.6%
- growth [10]: -7.91% (active)

Compound: COc1ccc(OC)c(C(=O)/C=C/c2cc3c(c(OC)c2OC)OCO3)c1
- growth [1]: 57.8%
- growth [2]: 92%
- growth [3]: 71.1%
- growth [4]: 101%
- growth [5]: 50.1%
- growth [6]: 62.2%
- growth [7]: 74.3%
- growth [8]: 62.7%
- growth [9]: 100%
- growth [10]: 95.8%

Compound: C=CCn1c(SCC(=O)NCc2cc(C)c(O)c(C)c2)nc2ccc(Cl)cc2c1=O
- growth [1]: 101%
- growth [2]: 87.2%
- growth [3]: 97%
- growth [4]: 101%
- growth [5]: 107%
- growth [6]: 82.2%
- growth [7]: 94.1%
- growth [8]: 106%
- growth [9]: 92.5%
- growth [10]: 116%

Compound: C=C(C)[C@@H]1CC[C@]2(C(=O)OC)CC[C@]3(C)[C@H](CC[C@@H]4[C@@]5(C)C/C(=C/NC(N)=S)C(=O)C(C)(C)[C@@H]5CC[C@]43C)[C@@H]12
- growth [1]: 80.4%
- growth [2]: 86.3%
- growth [3]: 101%
- growth [4]: 97.5%
- growth [5]: 88.9%
- growth [6]: 90.4%
- growth [7]: 88.2%
- growth [8]: 76.5%
- growth [9]: 108%
- growth [10]: 110%

Compound: O=C1NCCC12CCN(c1c(Cl)cncc1-c1ccc(O)cc1)CC2
- growth [1]: 100%
- growth [2]: 83.9%
- growth [3]: 103%
- growth [4]: 112%
- growth [5]: 104%
- growth [6]: 114%
- growth [7]: 78%
- growth [8]: 94.6%
- growth [9]: 100%
- growth [10]: 105%

Compound: COc1cc(-c2nc(SCCC(C)C)nc(Nc3ccccc3Cl)c2C#N)cc(OC)c1OC
- growth [1]: 101%
- growth [2]: 102%
- growth [3]: 100%
- growth [4]: 110%
- growth [5]: 97.7%
- growth [6]: 91%
- growth [7]: 84.5%
- growth [8]: 92.1%
- growth [9]: 92.4%
- growth [10]: 109%

Compound: CN1C(=O)/C(=C/c2ccc(C(=O)Nc3ncc(Cc4ccc(Cl)cc4)s3)cc2)SC1=S
- growth [1]: 65.7%
- growth [2]: 71.5%
- growth [3]: 56%
- growth [4]: 49.7%
- growth [5]: 21.1%
- growth [6]: 51.6%
- growth [7]: 36.4%
- growth [8]: 48.5%
- growth [9]: 47.5%
- growth [10]: 80.3%

Compound: Cc1noc(C)c1C(=O)OCc1coc2ccccc2c1=O
- growth [1]: 71.3%
- growth [2]: 84.9%
- growth [3]: 96.2%
- growth [4]: 87.5%
- growth [5]: 83.8%
- growth [6]: 27.4%
- growth [7]: -15.4% (active)
- growth [8]: 89.5%
- growth [9]: 55.4%
- growth [10]: 66.6%

Compound: COc1cc2c(c(OC)c1OC)C(=O)CC(c1cccc(NC(=O)c3ccc(Br)cc3)c1)O2 (stereo not given)
- growth [1]: 51.2%
- growth [2]: 49.2%
- growth [3]: 72.5%
- growth [4]: 47.2%
- growth [5]: 57%
- growth [6]: 25.7%
- growth [7]: 9.27% (active)
- growth [8]: 48.6%
- growth [9]: 78.1%
- growth [10]: 55.5%

Compound: CC1(C)c2[nH]c3ccccc3c2C[C@]2(C)[C@H]3CC=C4[C@@H]5C[C@@](C)(C(N)=O)CC[C@]5(C)CC[C@@]4(C)[C@]3(C)CC[C@@H]12
- growth [1]: 51.2%
- growth [2]: 60.4%
- growth [3]: 76.1%
- growth [4]: 79.5%
- growth [5]: 52.6%
- growth [6]: 80.6%
- growth [7]: 52.5%
- growth [8]: 53.6%
- growth [9]: 74.5%
- growth [10]: 58.9%

Compound: O=c1oc2c(cnc3ccccc32)cc1-c1ccsc1
- growth [1]: 99.8%
- growth [2]: 97.8%
- growth [3]: 110%
- growth [4]: 92.3%
- growth [5]: 99.9%
- growth [6]: 82.4%
- growth [7]: 97.4%
- growth [8]: 105%
- growth [9]: 97.1%
- growth [10]: 112%

Compound: Cc1oc(-c2ccc(Cl)cc2)nc1/C=C/C(=O)c1ccccc1
- growth [1]: 98.8%
- growth [2]: 88.4%
- growth [3]: 101%
- growth [4]: 110%
- growth [5]: 103%
- growth [6]: 88.4%
- growth [7]: 93.1%
- growth [8]: 99.1%
- growth [9]: 96.4%
- growth [10]: 114%

Compound: O=C(CSc1nc2ccc([N+](=O)[O-])cc2[nH]1)Nc1ccc(F)cc1
- growth [1]: 40.4%
- growth [2]: 48.9%
- growth [3]: 86.5%
- growth [4]: 105%
- growth [5]: 56.8%
- growth [6]: -6.84% (active)
- growth [7]: 30.1%
- growth [8]: 58.2%
- growth [9]: 62.7%
- growth [10]: 68.3%

Compound: CC1=C(C(=O)OC(C)C)C(c2ccc3c(c2)OCO3)NC(=S)N1 (stereo not given)
- growth [1]: 99.2%
- growth [2]: 84.1%
- growth [3]: 108%
- growth [4]: 119%
- growth [5]: 110%
- growth [6]: 96.6%
- growth [7]: 86.4%
- growth [8]: 104%
- growth [9]: 104%
- growth [10]: 123%

Compound: O=C1c2cccc3cccc(c23)C(=O)N1N1C(=O)c2cccc3c(N4CCOCC4)ccc(c23)C1=O
- growth [1]: 89.1%
- growth [2]: 95.4%
- growth [3]: 94.5%
- growth [4]: 87.3%
- growth [5]: 101%
- growth [6]: 85.6%
- growth [7]: 102%
- growth [8]: 95.5%
- growth [9]: 102%
- growth [10]: 108%

Compound: CCc1n(Cc2ccc3ccccc3c2)cc[n+]1Cc1ccc2ccccc2c1
- growth [1]: -14.6% (active)
- growth [2]: 6.75% (active)
- growth [3]: 44.3%
- growth [4]: 11.9%
- growth [5]: 5.54% (active)
- growth [6]: -31.4% (active)
- growth [7]: -25.4% (active)
- growth [8]: 28.5%
- growth [9]: 35.7%
- growth [10]: -67.5% (active)

Compound: O=C(CSc1nc2ccc([N+](=O)[O-])cc2[nH]1)Nc1cccc(C(F)(F)F)c1
- growth [1]: 1.74% (active)
- growth [2]: 10.8%
- growth [3]: 50.1%
- growth [4]: 27.6%
- growth [5]: 14.4%
- growth [6]: -28.9% (active)
- growth [7]: 3.44% (active)
- growth [8]: 23.2%
- growth [9]: 23.9%
- growth [10]: 16.8%

Compound: Nc1c(C(=O)Nc2ccccc2Cl)sc2nc3c(cc12)C(O)CCC3 (stereo not given)
- growth [1]: 44.2%
- growth [2]: 52.8%
- growth [3]: 60.2%
- growth [4]: 41.8%
- growth [5]: 24.5%
- growth [6]: 46.4%
- growth [7]: -33.7% (active)
- growth [8]: 25.4%
- growth [9]: 48.1%
- growth [10]: 4.09% (active)

Compound: OCCCC1CCN(C(Cc2ccccc2)c2ccccc2)CC1 (stereo not given)
- growth [1]: 102%
- growth [2]: 102%
- growth [3]: 93.7%
- growth [4]: 87.2%
- growth [5]: 106%
- growth [6]: 80.6%
- growth [7]: 43.9%
- growth [8]: 73.3%
- growth [9]: 82.5%
- growth [10]: 79.9%

Compound: O=c1oc2ccc([N+](=O)[O-])cc2cc1Br
- growth [1]: 107%
- growth [2]: 98.4%
- growth [3]: 108%
- growth [4]: 104%
- growth [5]: 107%
- growth [6]: 83.7%
- growth [7]: 97.9%
- growth [8]: 108%
- growth [9]: 112%
- growth [10]: 105%

Compound: CCCCCCNC(=O)Oc1ccc(/C(=C(/C)Cc2ccc(OC)cc2)c2ccc(OCCCN(C)C)cc2)cc1
- growth [1]: 70.7%
- growth [2]: 90.5%
- growth [3]: 70.5%
- growth [4]: 76%
- growth [5]: -52.7% (active)
- growth [6]: 25%
- growth [7]: 36.4%
- growth [8]: 31.9%
- growth [9]: 44.5%
- growth [10]: -84% (active)
